According to PubChem BioAssay:
Calls of active or inactive are those of the source.

What was measured:
[1] = optical density shifts of acrAB sulA E. coli – strain DRC41, OD650, 48 h, E. coli filamentation inducer project, primary screen (AID 1152); conditions: higher = more signal, called active from +8 up or from −8 down;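 also: E. coli MC1000 strain DRC41 lacking acrAB efflux pump and sulA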
[2] = probe aLefty1 binding on compound microarray – biochemical, small-molecule microarray, 635/667 nm fluorescence, primary screen (AID 1153); conditions: higher = more signal;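 also: score merges spot fluorescence with signal-to-noise ratio from the scanned slide images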
[3] = plasmodial surface anion channel blockers, osmotic lysis – cell-based, P. falciparum Indochina, OD700, 1 h, primary screen (AID 1154); conditions: P. falciparum Indochina infected RBC osmotic lysis, higher = more signal, called active from +8 up or from −8 down
[4] = plasmodial surface anion channel blockers, osmotic lysis – cell-based, P. falciparum Indochina, OD700, 2 h, primary screen (AID 1155);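 also: lysis reports solute entry through the parasite surface anion channel PSAC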; conditions: P. falciparum Indochina infected erythrocytes, higher = more signal, called active from +8 up or from −8 down
[5] = changes in parasitized red cell lysis, either direction – P. falciparum Indochina, OD700, 3 h, PSAC antagonist project, primary screen (AID 1156); conditions: P. falciparum-infected erythrocytes, osmotic lysis, higher = more signal, called active from +8 up or from −8 down
[6] = plasmodial surface anion channel blockers, osmotic lysis – cell-based, P. falciparum Indochina, OD700, 18 h, primary screen (AID 1157); conditions: P. falciparum Indochina infected erythrocytes, osmotic lysis OD700, 18 h; higher = more signal, called active from +8 up or from −8 down
[7] = S6 kinase pathway phospho-S6 level changes – cell-based, A549, cytoblot, luminescence, serum-stimulated, primary screen (AID 1158); conditions: 5 h, higher = more signal;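 also: serum-stimulated A549 lung adenocarcinoma cells; signal is phosphorylated S6 detected by cytoblot immunostaining with HRP secondary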
[8] = target: NADPH oxidase 2 (Homo sapiens) (UniProt P04839); assay: compounds shifting NOX2 Amplex Red fluorescence – cell-based, HEK293-NOX2, PMA-stimulated, NOX inhibitor project, primary screen (AID 1159); conditions: 45 min, higher = more signal, called active from +8 up or from −8 down; also: test concentration not given here
Sequence of NADPH oxidase 2 (Homo sapiens) (P04839 whole entry, looked up): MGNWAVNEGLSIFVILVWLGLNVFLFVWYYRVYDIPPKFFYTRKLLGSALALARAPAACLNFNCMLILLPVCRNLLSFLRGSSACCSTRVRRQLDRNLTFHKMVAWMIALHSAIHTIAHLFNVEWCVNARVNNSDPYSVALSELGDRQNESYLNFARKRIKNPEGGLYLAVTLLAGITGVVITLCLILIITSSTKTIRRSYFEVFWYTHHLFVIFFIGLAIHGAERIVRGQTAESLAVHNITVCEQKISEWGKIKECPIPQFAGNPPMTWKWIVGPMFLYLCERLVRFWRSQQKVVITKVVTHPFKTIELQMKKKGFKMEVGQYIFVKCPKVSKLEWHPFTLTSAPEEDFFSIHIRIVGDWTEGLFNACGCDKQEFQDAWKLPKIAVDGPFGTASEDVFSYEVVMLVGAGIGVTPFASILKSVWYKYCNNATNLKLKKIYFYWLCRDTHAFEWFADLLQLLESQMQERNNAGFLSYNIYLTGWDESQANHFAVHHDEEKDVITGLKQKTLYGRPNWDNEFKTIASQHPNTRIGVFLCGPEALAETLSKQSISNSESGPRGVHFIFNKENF

[9] = target: NADPH oxidase 4 (Homo sapiens) (UniProt Q9NPH5); assay: compounds shifting NOX4 Amplex Red fluorescence – cell-based, HEK293-NOX4, tetracycline-induced, NOX inhibitor project, primary screen (AID 1160); conditions: HEK293-NOX4, Amplex Red H2O2 fluorescence, 45 min; higher = more signal, called active from +8 up or from −8 down
Sequence of NADPH oxidase 4 (Homo sapiens) (Q9NPH5 whole entry, looked up): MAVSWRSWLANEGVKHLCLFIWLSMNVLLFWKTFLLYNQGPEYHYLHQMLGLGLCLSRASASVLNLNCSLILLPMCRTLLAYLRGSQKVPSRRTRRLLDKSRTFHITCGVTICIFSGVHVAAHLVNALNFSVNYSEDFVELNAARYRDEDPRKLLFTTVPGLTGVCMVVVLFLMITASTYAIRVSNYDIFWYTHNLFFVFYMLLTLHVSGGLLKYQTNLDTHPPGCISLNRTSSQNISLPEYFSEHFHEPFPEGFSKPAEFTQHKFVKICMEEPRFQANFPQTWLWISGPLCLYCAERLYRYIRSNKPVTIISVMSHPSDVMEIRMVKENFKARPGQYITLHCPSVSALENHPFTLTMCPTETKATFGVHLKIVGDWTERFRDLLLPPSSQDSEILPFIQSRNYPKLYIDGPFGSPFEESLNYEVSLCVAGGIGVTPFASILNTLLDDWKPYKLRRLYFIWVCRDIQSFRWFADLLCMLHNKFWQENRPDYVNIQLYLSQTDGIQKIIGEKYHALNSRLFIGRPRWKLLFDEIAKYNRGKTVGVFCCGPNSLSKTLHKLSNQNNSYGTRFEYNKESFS

[10] = target: NADPH oxidase 5 (Homo sapiens) (UniProt Q96PH1); assay: compounds shifting NOX5 Amplex Red fluorescence – cell-based, HEK293-NOX5, NOX inhibitor project, primary screen (AID 1161); conditions: HEK293-NOX5, ionomycin, 45 min, higher = more signal
Sequence of NADPH oxidase 5 (Homo sapiens) (Q96PH1 whole entry, looked up): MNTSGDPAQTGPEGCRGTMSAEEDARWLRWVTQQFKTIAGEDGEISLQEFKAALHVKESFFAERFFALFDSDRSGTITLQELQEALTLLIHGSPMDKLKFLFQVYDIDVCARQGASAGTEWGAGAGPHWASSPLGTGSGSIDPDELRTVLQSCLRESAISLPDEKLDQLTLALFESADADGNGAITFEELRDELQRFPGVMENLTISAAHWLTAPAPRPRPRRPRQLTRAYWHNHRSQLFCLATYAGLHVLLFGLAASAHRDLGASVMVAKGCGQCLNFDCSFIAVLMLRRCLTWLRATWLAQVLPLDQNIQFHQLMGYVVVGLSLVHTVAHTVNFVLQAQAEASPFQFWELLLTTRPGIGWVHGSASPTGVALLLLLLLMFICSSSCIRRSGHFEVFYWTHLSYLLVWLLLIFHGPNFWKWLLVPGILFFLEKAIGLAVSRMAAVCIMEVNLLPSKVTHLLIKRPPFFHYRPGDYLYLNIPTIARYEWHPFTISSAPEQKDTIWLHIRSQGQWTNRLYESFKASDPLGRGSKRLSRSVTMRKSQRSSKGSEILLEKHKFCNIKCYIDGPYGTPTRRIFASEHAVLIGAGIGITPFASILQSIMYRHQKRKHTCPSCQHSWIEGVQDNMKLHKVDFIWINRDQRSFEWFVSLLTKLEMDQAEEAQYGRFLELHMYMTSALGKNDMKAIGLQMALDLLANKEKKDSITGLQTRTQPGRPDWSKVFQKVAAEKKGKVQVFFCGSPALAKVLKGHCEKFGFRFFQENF

[11] = compound effects on lung adenocarcinoma cell viability – A549, calcein-AM fluorescence, 48 h, basal, profiling panel (AID 1162); conditions: higher = more signal; also: test concentration not given here
[12] = compound effects on differentiated 3T3-L1 adipocyte viability – cell-based, 3T3-L1 adipocytes, calcein-AM fluorescence, 48 h, basal, profiling panel (AID 1163); conditions: 3T3-L1 adipocytes viability, higher = more signal; also: test concentration not given here
[13] = compound effects on hepatocellular carcinoma cell viability – HepG2, calcein-AM fluorescence, 48 h, basal, profiling panel (AID 1164); conditions: higher = more signal; also: test concentration not given here
[14] = compound effects on multiple myeloma cell viability – MM1S, calcein-AM fluorescence, 48 h, basal, profiling panel (AID 1165); conditions: higher = more signal; also: test concentration not given here
[15] = calcein-AM signal in unstimulated myeloma cells – cell-based, calcein-AM fluorescence, 48 h, PK04 Diversity Set, profiling panel (AID 1166); conditions: RPMI8226 myeloma viability, higher = more signal;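 also: cells grown under basal conditions without added stimulus; test concentration not given here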
[16] = JC-1 mitochondrial signal, unstimulated HepG2 cells – cell-based, JC-1 fluorescence, 24 h, 100 nL compound, profiling panel (AID 1167); conditions: HepG2 mitochondrial potential, higher = more signal; also: test concentration not given here
[17] = JC-1 mitochondrial signal, unstimulated adipocytes – cell-based, JC-1 fluorescence, 3T3-L1 adipocytes, 24 h, 100 nL compound, profiling panel (AID 1168); conditions: JC-1 mitochondrial fluorescence, higher = more signal, called active from +8 up or from −8 down; also: test concentration not given here
[18] = JC-1 mitochondrial signal, unstimulated myeloma cells – cell-based, JC-1 fluorescence, RPMI8226, 24 h, 100 nL compound, profiling panel (AID 1169); conditions: JC-1 mitochondrial potential fluorescence, higher = more signal; also: test concentration not given here
[19] = JC-1 mitochondrial signal, unstimulated MM1S myeloma – cell-based, JC-1 fluorescence, 24 h, 100 nL compound, profiling panel (AID 1170); conditions: MM1S mitochondrial potential, higher = more signal; also: test concentration not given here
[20] = resazurin metabolic signal in A549 cells – cell-based, resazurin fluorescence, 24 h, PK04 Diversity Set, profiling panel (AID 1171); conditions: A549 viability, higher = more signal, called active from +8 up or from −8 down; also: test concentration not given here

## CN(C)C(=O)[C@@]1(Cc2ccccc2N=[N+]=[N-])N=C(c2ccc(OCCCO)cc2)O[C@H]1c1ccccc1CN=[N+]=[N-]
[1]
  z-score: 1.04 (inactive)
[2]
  composite z-score: 0.635
[3]
  z-score: 17.8 (active)
[4]
  z-score: 2.5 (inactive)
[5]
  z-score: 2.73 (inactive)
[6]
  z-score: -0.682 (inactive)
[7]
  z-score: 1.01
[8]
  z-score: -1.52 (inactive)
[9]
  z-score: 1.06 (inactive)
[10]
  z-score: 0.474
[11]
  z-score: -0.996
[12]
  z-score: 1.16
[13]
  z-score: -1.23
[14]
  z-score: -2.91
[15]
  z-score: -3.39
[16]
  z-score: 2.17
[17]
  z-score: 0.618 (inactive)
[18]
  z-score: -0.904
[19]
  z-score: -0.679
[20]
  z-score: 0.276 (inactive)

## COc1ccc(CCN2C(=O)[C@@]3(c4ccc([N+](=O)[O-])cc4)CC(=O)N(CC45CC6CC(CC(C6)C4)C5)[C@@H]3c3ccc(CO)cc32)cc1
[1]
  z-score: 0.683 (inactive)
[2]
  composite z-score: 0.585
[3]
  z-score: 1.39 (inactive)
[4]
  z-score: 0.77 (inactive)
[5]
  z-score: 0.393 (inactive)
[6]
  z-score: 0.427 (inactive)
[7]
  z-score: -0.385
[8]
  z-score: -0.447 (inactive)
[9]
  z-score: -0.968 (inactive)
[10]
  z-score: 1.43
[11]
  z-score: 1.44
[12]
  z-score: 0.0861
[13]
  z-score: 0.71
[14]
  z-score: 0.0097
[15]
  z-score: -0.346
[16]
  z-score: 0.0982
[17]
  z-score: 0.0691 (inactive)
[18]
  z-score: -0.0825
[19]
  z-score: 0.997
[20]
  z-score: 0.616 (inactive)

## O=C1C2C=CC(C(O)C(c3ccccc3)c3ccccc3)N(Nc3ccc([N+](=O)[O-])cc3)C2C(=O)N1c1ccccc1 (stereo not given)
[1]
  z-score: -0.344 (inactive)
[2]
  composite z-score: 0.442
[3]
  z-score: 5.98 (inactive)
[4]
  z-score: 1.73 (inactive)
[5]
  z-score: -0.186 (inactive)
[6]
  z-score: 1.29 (inactive)
[7]
  z-score: -0.606
[8]
  z-score: 0.128 (inactive)
[9]
  z-score: -1.06 (inactive)
[10]
  z-score: -0.097
[11]
  z-score: -0.727
[12]
  z-score: -0.97
[13]
  z-score: 0.585
[14]
  z-score: -0.224
[15]
  z-score: -0.986
[16]
  z-score: 0.581
[17]
  z-score: -0.735 (inactive)
[18]
  z-score: 0.213
[19]
  z-score: -1.44
[20]
  z-score: 0.452 (inactive)

## CC(C)CNC(=O)[C@@]1(C)c2ccccc2C(=O)N(Cc2ccc(OC(F)(F)F)cc2)[C@H]1c1ccc(CO)cc1
[1]
  z-score: 1.28 (inactive)
[2]
  composite z-score: 0.152
[3]
  z-score: 2.97 (inactive)
[4]
  z-score: 0.251 (inactive)
[5]
  z-score: 1.09 (inactive)
[6]
  z-score: -0.0139 (inactive)
[7]
  z-score: 0.181
[8]
  z-score: -0.201 (inactive)
[9]
  z-score: 0.775 (inactive)
[10]
  z-score: 1.01
[11]
  z-score: 1.69
[12]
  z-score: 1.68
[13]
  z-score: 0.65
[14]
  z-score: -0.249
[15]
  z-score: -0.358
[16]
  z-score: 3.03
[17]
  z-score: -0.481 (inactive)
[18]
  z-score: 0.862
[19]
  z-score: 1.38
[20]
  z-score: 1.32 (inactive)

## COc1cc(CO)cc(I)c1O[C@H]1C=C(C(=O)NCCO)C[C@@H](N(CC2CCCCC2)C(=O)c2cc3ccccc3oc2=O)[C@@H]1O
[1]
  z-score: 2.01 (inactive)
[2]
  composite z-score: -0.0969
[3]
  z-score: 2.5 (inactive)
[4]
  z-score: 0.718 (inactive)
[5]
  z-score: 1.18 (inactive)
[6]
  z-score: 0.207 (inactive)
[7]
  z-score: -0.0608
[8]
  z-score: -0.289 (inactive)
[9]
  z-score: 1.3 (inactive)
[10]
  z-score: 0.647
[11]
  z-score: 0.846
[12]
  z-score: -0.5
[13]
  z-score: 0.206
[14]
  z-score: 1.01
[15]
  z-score: -1.1
[16]
  z-score: 0.919
[17]
  z-score: -0.294 (inactive)
[18]
  z-score: -0.806
[19]
  z-score: -0.467
[20]
  z-score: -0.206 (inactive)

## NC(=O)[C@H]1[C@@H]2C(=O)O[C@@H](c3ccccc3)[C@@H](c3ccccc3)N2[C@@H](c2ccc(O)cc2)[C@]12C(=O)Nc1ccc(C#CCCO)cc12
[1]
  z-score: -0.331 (inactive)
[2]
  composite z-score: -0.0559
[3]
  z-score: 5.17 (inactive)
[4]
  z-score: 0.92 (inactive)
[5]
  z-score: 0.696 (inactive)
[6]
  z-score: 0.442 (inactive)
[7]
  z-score: -0.289
[8]
  z-score: 0.482 (inactive)
[9]
  z-score: -0.661 (inactive)
[10]
  z-score: 0.563
[11]
  z-score: -0.191
[12]
  z-score: -0.0912
[13]
  z-score: 0.0926
[14]
  z-score: -0.664
[15]
  z-score: 0.0381
[16]
  z-score: -1.59
[17]
  z-score: -0.699 (inactive)
[18]
  z-score: -0.583
[19]
  z-score: 0.196
[20]
  z-score: -0.0774 (inactive)

## COc1cc2c(cc1OC)CN(C(=O)[C@@H]1[C@H]3C(=O)O[C@H](c4ccccc4)[C@H](c4ccccc4)N3[C@H](c3ccccc3OCCO)[C@@]13C(=O)Nc1ccccc13)CC2
[1]
  z-score: 1.47 (inactive)
[2]
  composite z-score: 0.551
[3]
  z-score: 8.6 (active)
[4]
  z-score: 3.56 (inactive)
[5]
  z-score: -0.0442 (inactive)
[6]
  z-score: 2.22 (inactive)
[7]
  z-score: 0.206
[8]
  z-score: 1.67 (inactive)
[9]
  z-score: 1.02 (inactive)
[10]
  z-score: 0.901
[11]
  z-score: -0.225
[12]
  z-score: 1.85
[13]
  z-score: -0.174
[14]
  z-score: -0.998
[15]
  z-score: -0.622
[16]
  z-score: 0.648
[17]
  z-score: 3.09 (inactive)
[18]
  z-score: -0.509
[19]
  z-score: 0.0343
[20]
  z-score: 0.872 (inactive)

## Cc1ccc(S[C@]2(C(=O)NC3CC3)CC(=O)N(Cc3cc(C(F)(F)F)cc(C(F)(F)F)c3)[C@@H]2c2ccc(CO)cc2)cc1
[1]
  z-score: 0.537 (inactive)
[2]
  composite z-score: -0.0186
[3]
  z-score: 1.21 (inactive)
[4]
  z-score: -0.861 (inactive)
[5]
  z-score: 1.08 (inactive)
[6]
  z-score: -1.95 (inactive)
[7]
  z-score: 0.95
[8]
  z-score: 0.249 (inactive)
[9]
  z-score: -0.00878 (inactive)
[10]
  z-score: 1.78
[11]
  z-score: 0.902
[12]
  z-score: 1.69
[13]
  z-score: 0.445
[14]
  z-score: 0.239
[15]
  z-score: 0.16
[16]
  z-score: 0.259
[17]
  z-score: -0.472 (inactive)
[18]
  z-score: -0.718
[19]
  z-score: -0.792
[20]
  z-score: 0.968 (inactive)

## O=C1O[C@@H](c2ccccc2)[C@@H](c2ccccc2)N2[C@@H](c3ccccc3OCCO)[C@]3(C(=O)Nc4ccc(C#CC5=CCCCC5)cc43)[C@@H](C(=O)O)[C@H]12
[1]
  z-score: 1.72 (inactive)
[2]
  composite z-score: 0.19
[3]
  z-score: -1.69 (inactive)
[4]
  z-score: -2.47 (inactive)
[5]
  z-score: -13.4 (active)
[6]
  z-score: -2.89 (inactive)
[7]
  z-score: 0.661
[8]
  z-score: 2.26 (inactive)
[9]
  z-score: -2.11 (inactive)
[10]
  z-score: -2.75
[11]
  z-score: -1
[12]
  z-score: 1.61
[13]
  z-score: -0.992
[14]
  z-score: -3.39
[15]
  z-score: -4.65
[16]
  z-score: -3.81
[17]
  z-score: 4.74 (inactive)
[18]
  z-score: -1.07
[19]
  z-score: -0.999
[20]
  z-score: 0.289 (inactive)
